The values that follow come from PubChem BioAssay.

In experiment [1] the test system is Plasmodium falciparum Sir2 (PF13_0152, Sir2A). Nature of the experiment: Plasmodium falciparum Sir2A binding compounds – biochemical, small-molecule microarray, 635 nm fluorescence, primary screen (AID 1098).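 Further: score merges spot fluorescence intensity with its signal-to-noise ratio.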 The following applies: fluorescence 635 nm, higher = more signal.
A short description of experiment [2]: probe aDKK1 binding to arrayed compounds – biochemical, biotinylated probe, 635/667 nm fluorescence, primary screen (AID 1099).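 Further: score merges 667nm spot fluorescence with signal to noise across triplicate slides.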 The following applies: small-molecule microarray, higher = more signal.
A short description of experiment [3]: probe aCHRDL2 binding to arrayed compounds – biochemical, biotinylated probe, 635/667 nm fluorescence, primary screen (AID 1100). The following applies: small-molecule microarray, higher = more signal.
The nature of experiment [4]: change in splice reporter luminescence, either direction, cell-based, HEK293, spliceosome inhibition project, primary screen (AID 1101).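 Further: HEK293 cells carrying a splicing-competent luciferase reporter gene; test concentration not given here.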 The following applies: HEK293 splicing luciferase reporter, 24 h, higher = more signal, called active from +8 up or from −8 down. In general terms: A reporter such as luciferase makes a cellular process visible.
For experiment [5], the target named is Fibroblast growth factor 10 (Homo sapiens) (UniProt O15520). Nature of the experiment: compounds binding fibroblast growth factor 10 – biochemical, small-molecule microarray, 635 nm fluorescence, primary screen (AID 1102). The following applies: FGF10 binding, fluorescence 635 nm, higher = more signal.
In experiment [6] the test system is glycogen synthase kinase-3 (GSK3A per assay name; protocol says GSK3B). Nature of the experiment: compounds binding glycogen synthase kinase-3 – biochemical, small-molecule microarray, 635 nm fluorescence, GSK3A, primary screen (AID 1103). Further: the record names both GSK3A and GSK3B. The following applies: fluorescence 635 nm, higher = more signal.
For experiment [7], the target named is Epidermal growth factor receptor (Homo sapiens) (UniProt P00533). Nature of the experiment: compounds binding epidermal growth factor receptor – biochemical, small-molecule microarray, 635 nm fluorescence, primary screen (AID 1104).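 Further: score merges 667 nm emission intensity with spot signal to noise over triplicate slides.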 The following applies: EGFR binding, higher = more signal.
Experiment [8] concerns the target Follistatin-related protein 3 (Homo sapiens) (UniProt O95633). Nature of the experiment: compounds binding follistatin-related protein 3 – biochemical, small-molecule microarray, 635 nm fluorescence, primary screen (AID 1105).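 Further: score merges emission near 667 nm and signal to noise per printed spot across three slides.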 Particulars: FSTL3 binding, higher = more signal.
For experiment [9], the target named is Dickkopf-related protein 1 (Homo sapiens) (UniProt O94907). Nature of the experiment: small molecules binding DKK1 protein – biochemical, small-molecule microarray, 635 nm fluorescence scan, primary screen (AID 1106).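 Further: score merges emission near 667 nm with signal to noise over three replicate slides.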 Particulars: higher = more signal.
For experiment [10], the system named is Inhibin beta A chain (activin A). Nature of the experiment: small molecules binding activin A – biochemical, small-molecule microarray, 635 nm fluorescence scan, primary screen (AID 1107).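 Further: mouse activin A protein probed at 4.33 µg/mL on printed slides; score merges bound-protein fluorescence near 667 nm with spot signal-to-noise.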 Particulars: INHBA, higher = more signal.
The test system of experiment [11] is Human papillomavirus type 1a protein E7 (residues 44-93). As to the kind of experiment: small molecules binding HPV E7 44-93 – biochemical, small-molecule microarray, residues 44-93, 635 nm fluorescence, primary screen (AID 1108).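 Further: E7 fragment applied at 1 µg/mL in TBST for 1 h at 4 C; score combines spot fluorescence with its signal to noise ratio.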 The following applies: fluorescence 635 nm, higher = more signal.
The nature of experiment [12]: hepatitis C replication reporter changes, two-sided – Huh7 cells, luciferase reporter, HCV replication inhibitor project, primary screen (AID 1109).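 Further: huh7 hepatoma cells harbouring a luciferase neomycin HCV replicon reporter; luciferase luminescence as measure of HCV replicon replication; test concentration not given here.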 Particulars: Huh7 HCV replicon luciferase reporter, 48 h; higher = more signal.
In experiment [13] the target is Left-right determination factor 2 (Homo sapiens) (UniProt O00292). As to the kind of experiment: small molecules binding LEFTY2 protein – biochemical, small-molecule microarray, 635 nm fluorescence scan, primary screen (AID 1110). The following applies: higher = more signal.
In experiment [14] the target is Calmodulin-1 (Homo sapiens) (UniProt P0DP23). Nature of the experiment: small molecules binding calmodulin-1 with EGTA – biochemical, small-molecule microarray, Cy5-labelled CALM1, profiling panel (AID 1111).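 Further: labelled calmodulin applied in Tris saline Tween buffer holding calcium plus EGTA and DTT.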 The following applies: Cy5-CALM1 binding fluorescence, higher = more signal.
Experiment [15] has the same target. Nature of the experiment: small molecules binding Ca-loaded calmodulin-1 – biochemical, small-molecule microarray, Cy5-labelled CALM1, plus calcium, artefact control for SMM control-protein annotation, profiling panel (AID 1112).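 Further: score merges spot fluorescence with signal to noise from triplicate slides.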 Particulars: Cy5-CALM1 binding fluorescence, higher = more signal.
The nature of experiment [16]: probe aWnt5a binding to arrayed compounds – biochemical, biotinylated probe, 635/667 nm fluorescence, primary screen (AID 1113).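 Further: score merges 667 nm fluorescence intensity with signal-to-noise per printed feature.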 The following applies: small-molecule microarray, higher = more signal.
A short description of experiment [17]: probe aShh binding to arrayed compounds – biochemical, biotinylated probe, 635/667 nm fluorescence, primary screen (AID 1114).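 Further: probe is biotin-labelled aShh protein from a stem cell growth factor screen; measures binding of labelled protein to compounds printed on the slide; score merges feature fluorescence at 667 nm with signal-to-noise.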 Particulars: small-molecule microarray, higher = more signal.
Experiment [18] is described as follows: probe aNog binding to arrayed compounds – biochemical, biotinylated probe, 635/667 nm fluorescence, primary screen (AID 1115).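 Further: probe is biotinylated aNog protein used at 0.15 µg/mL for 1 h at 4 C; z-score combines 667 nm fluorescence of each spot with its signal to noise.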 The following applies: small-molecule microarray, higher = more signal.
The target of experiment [19] is Torsin-1A-interacting protein 1 (Homo sapiens) (UniProt Q5JTV8). Nature of the experiment: compound microarray binding of lysate hLAP1 – cell lysate, small-molecule microarray, COS7 lysate, 635/667 nm fluorescence, primary screen (AID 1116). The following applies: 635 nm fluorescence, higher = more signal.
For experiment [20], the target named is Alpha-bungarotoxin (Bungarus multicinctus) (UniProt P60615). As to the kind of experiment: compounds binding labelled alpha-BTX control protein – biochemical, small-molecule microarray, Alexa647 label, 635/667 nm fluorescence, artefact control for SMM control protein annotation, profiling panel (AID 1117). Particulars: alpha-BTX-A647 binding fluorescence, higher = more signal.

The structures appear in SMILES notation. Calls of active or inactive are those of the source.

Fibroblast growth factor 10 (Homo sapiens), sequence (O15520 whole entry, looked up): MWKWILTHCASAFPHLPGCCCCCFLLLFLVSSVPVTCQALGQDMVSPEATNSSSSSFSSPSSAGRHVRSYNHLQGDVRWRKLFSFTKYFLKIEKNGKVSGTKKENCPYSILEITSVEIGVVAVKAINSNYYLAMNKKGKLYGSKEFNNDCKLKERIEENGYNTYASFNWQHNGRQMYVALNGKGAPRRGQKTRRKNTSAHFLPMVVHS
Epidermal growth factor receptor (Homo sapiens), sequence (P00533 whole entry, looked up): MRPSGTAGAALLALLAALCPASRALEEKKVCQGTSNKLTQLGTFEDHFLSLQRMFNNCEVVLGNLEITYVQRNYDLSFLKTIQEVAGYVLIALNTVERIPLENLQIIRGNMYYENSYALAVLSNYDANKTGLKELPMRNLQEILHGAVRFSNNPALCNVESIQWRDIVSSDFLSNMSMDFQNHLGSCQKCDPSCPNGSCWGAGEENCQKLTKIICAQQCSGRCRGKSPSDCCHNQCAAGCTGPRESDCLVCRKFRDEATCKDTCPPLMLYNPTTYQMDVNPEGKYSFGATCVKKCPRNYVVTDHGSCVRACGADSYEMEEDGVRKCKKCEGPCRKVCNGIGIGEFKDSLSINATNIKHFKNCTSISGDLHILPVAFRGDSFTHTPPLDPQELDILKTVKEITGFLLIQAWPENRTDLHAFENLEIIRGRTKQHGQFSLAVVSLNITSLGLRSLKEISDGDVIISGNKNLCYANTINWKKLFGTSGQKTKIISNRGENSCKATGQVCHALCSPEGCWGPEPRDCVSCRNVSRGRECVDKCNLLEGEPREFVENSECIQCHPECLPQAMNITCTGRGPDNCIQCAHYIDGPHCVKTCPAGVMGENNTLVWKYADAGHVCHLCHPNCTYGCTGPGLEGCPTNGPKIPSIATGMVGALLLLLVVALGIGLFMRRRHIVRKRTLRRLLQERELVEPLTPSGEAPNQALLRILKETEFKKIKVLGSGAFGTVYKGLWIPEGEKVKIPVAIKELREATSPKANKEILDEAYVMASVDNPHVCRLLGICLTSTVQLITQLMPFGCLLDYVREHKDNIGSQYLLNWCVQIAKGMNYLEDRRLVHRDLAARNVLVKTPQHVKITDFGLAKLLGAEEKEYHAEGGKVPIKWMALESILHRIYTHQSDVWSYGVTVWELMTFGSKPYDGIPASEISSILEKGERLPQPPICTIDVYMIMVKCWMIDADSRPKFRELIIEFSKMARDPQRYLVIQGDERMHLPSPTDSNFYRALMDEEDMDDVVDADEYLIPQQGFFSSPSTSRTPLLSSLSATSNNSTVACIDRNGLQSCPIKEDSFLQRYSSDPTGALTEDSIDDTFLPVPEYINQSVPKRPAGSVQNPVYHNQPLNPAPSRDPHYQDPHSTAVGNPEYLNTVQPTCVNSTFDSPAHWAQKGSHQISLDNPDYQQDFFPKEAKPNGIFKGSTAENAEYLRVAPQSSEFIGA
Follistatin-related protein 3 (Homo sapiens), sequence (O95633 whole entry, looked up): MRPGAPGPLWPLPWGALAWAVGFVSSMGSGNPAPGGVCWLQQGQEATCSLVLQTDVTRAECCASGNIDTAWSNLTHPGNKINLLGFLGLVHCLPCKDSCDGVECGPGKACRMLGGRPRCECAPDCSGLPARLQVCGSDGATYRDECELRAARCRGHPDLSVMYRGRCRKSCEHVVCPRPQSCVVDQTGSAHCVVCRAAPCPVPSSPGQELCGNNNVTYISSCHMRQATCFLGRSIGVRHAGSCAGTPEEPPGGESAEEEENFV
Torsin-1A-interacting protein 1 (Homo sapiens), sequence (Q5JTV8 whole entry, looked up): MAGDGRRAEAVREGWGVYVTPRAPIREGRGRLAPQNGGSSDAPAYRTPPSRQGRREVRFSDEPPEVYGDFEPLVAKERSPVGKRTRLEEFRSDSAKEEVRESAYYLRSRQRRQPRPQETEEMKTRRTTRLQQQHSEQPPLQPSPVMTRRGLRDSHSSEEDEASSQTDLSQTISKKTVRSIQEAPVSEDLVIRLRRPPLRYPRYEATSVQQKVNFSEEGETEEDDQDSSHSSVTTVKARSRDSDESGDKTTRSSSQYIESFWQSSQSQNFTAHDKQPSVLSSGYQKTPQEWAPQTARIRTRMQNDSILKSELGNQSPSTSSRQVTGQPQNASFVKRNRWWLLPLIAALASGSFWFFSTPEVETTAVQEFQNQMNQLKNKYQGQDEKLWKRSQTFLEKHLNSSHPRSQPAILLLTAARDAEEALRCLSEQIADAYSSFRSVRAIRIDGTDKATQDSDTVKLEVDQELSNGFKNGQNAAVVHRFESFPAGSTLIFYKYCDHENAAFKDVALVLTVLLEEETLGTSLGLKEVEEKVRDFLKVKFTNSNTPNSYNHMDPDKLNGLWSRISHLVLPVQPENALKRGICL
Left-right determination factor 2 (Homo sapiens), sequence (O00292 whole entry, looked up): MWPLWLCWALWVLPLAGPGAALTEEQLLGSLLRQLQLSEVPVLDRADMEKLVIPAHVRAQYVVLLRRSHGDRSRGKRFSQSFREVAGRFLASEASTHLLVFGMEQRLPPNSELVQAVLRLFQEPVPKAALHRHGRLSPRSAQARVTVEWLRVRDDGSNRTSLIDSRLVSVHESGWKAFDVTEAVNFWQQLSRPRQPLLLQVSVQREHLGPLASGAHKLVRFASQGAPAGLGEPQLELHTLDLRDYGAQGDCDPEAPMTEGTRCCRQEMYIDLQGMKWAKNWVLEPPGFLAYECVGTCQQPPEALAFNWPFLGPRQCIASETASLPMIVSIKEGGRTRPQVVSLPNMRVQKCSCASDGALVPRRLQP
Alpha-bungarotoxin (Bungarus multicinctus), sequence (P60615 whole entry, looked up): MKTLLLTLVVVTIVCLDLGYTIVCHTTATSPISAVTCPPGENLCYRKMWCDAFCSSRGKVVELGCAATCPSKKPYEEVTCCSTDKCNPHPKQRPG
Dickkopf-related protein 1 (Homo sapiens), sequence (O94907 whole entry, looked up): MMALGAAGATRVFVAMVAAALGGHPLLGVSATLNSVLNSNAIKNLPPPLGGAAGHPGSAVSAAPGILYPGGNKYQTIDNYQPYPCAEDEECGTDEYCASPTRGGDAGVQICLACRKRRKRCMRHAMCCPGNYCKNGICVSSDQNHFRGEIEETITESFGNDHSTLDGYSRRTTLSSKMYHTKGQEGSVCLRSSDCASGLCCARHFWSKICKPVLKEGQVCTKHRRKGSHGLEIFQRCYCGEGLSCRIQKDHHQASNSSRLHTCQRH

With `CC(CO)N1C(=O)[C@@H]2[C@H]3C(=O)OCC=C[C@H]3OC23C=CCN(c2ccc4ccccc4c2)C(=O)[C@@H]13` (stereo not given in full), the composite z-score in experiment [1] was -0.893; in experiment [2] it was -0.0682; in experiment [3], 0.725; in experiment [5], -0.916; in experiment [6], -1.56; in experiment [7] it was -1.64. Also, the composite z-score in experiment [8] was -1.66; in [9], -1.83; in [10], -1.18; in [11], -1.55; in experiment [13] it was -2.64; in experiment [14] it was -0.505. The composite z-score in [15] was 0.0117; in experiment [16], -0.174; in [17], -0.0035; in experiment [18], 0.474; in experiment [19] it was -1.14; in experiment [20], -0.674. The z-score in experiment [4] is 0.445 (inactive); in experiment [12], -0.418.

With `C=C(COC)/C(=C/C[C@@H](OC(C)=O)c1cccc(OCCO)c1)c1cnc2ccccc2c1`, the composite z-score is -0.219 in [1]; 0.15 in experiment [2]; 0.322 in experiment [3]; 1.56 in experiment [5]; 0.917 in experiment [6]; 1.26 in [7]. For the same molecule, the composite z-score was 1.55 in [8]; 1.02 in experiment [9]; 1.93 in experiment [10]; 0.848 in experiment [11]; 0.754 in experiment [13]; -0.534 in experiment [14]. The composite z-score was -0.593 in [15]; 0.0391 in [16]; 0.199 in experiment [17]; -0.0065 in experiment [18]; 0.302 in experiment [19]; 1.87 in experiment [20]. The z-score is -0.302 (inactive) in experiment [4] and -1.73 in [12].

Turning to `O=C(NCCN1CCOCC1)[C@@H]1c2ccccc2C(=O)N(CC23CC4CC(CC(C4)C2)C3)[C@H]1c1ccc(CO)cc1`, the composite z-score in [1] turned out to be 1.13; in experiment [2], 0.253; in experiment [3], 0.789; in experiment [5], 1.33; in [6], 1.32; in experiment [7], 0.634. Further, the composite z-score in experiment [8] was determined as 1.21; in [9], 0.0037; in experiment [10], 0.471; in experiment [11], 1.45; in [13], 0.662; in experiment [14], 1.7. In addition, the composite z-score is -0.236 in experiment [15]; -0.0519 in experiment [16]; -0.0362 in [17]; -0.112 in experiment [18]; 0.405 in experiment [19]; 1.43 in experiment [20]. The z-score in [4] was 0.507 (inactive); in [12] it was -2.21.

Turning to `O=C/C=C/c1ccc(-c2ccccc2)cc1`, the composite z-score in experiment [1] was -0.821; in experiment [2], -0.241; in experiment [3], 0.149; in experiment [5], 0.141; in [6] it was -0.1; in experiment [7] it was 0.005. Also, the composite z-score was 0.0445 in experiment [8]; -0.14 in experiment [9]; 1.1 in [10]; -1.06 in [11]; 0.435 in experiment [13]; -0.501 in experiment [14]. Also, the composite z-score in experiment [15] is -0.524; in experiment [16], -0.129; in experiment [17], -0.341; in [18] it was -0.739; in [19], -0.0833; in [20] it was 0.27. Also, the z-score in experiment [4] is -1.04 (inactive); in experiment [12], 0.861.

Consider `COc1ccc(C(=O)Nc2ccc(CN3C(=O)[C@]4(O[C@H](CC(=O)N(CCO)Cc5ccccc5)[C@@H]([Si](C)(C)c5ccc(OC)cc5)[C@@H]4C)c4ccccc43)cc2)cc1`, for which the composite z-score in experiment [1] is 1.11; in experiment [2], -0.0522; in [3], -0.338; in experiment [5] it was 1.34; in experiment [6], 0.956; in [7] it was 0.918. Besides, the composite z-score in [8] is 1.34; in experiment [9] it was 1.1; in experiment [10], 0.842; in experiment [11], 1.37; in experiment [13], 0.803; in experiment [14], -0.0162. For the same molecule, the composite z-score was -0.46 in experiment [15]; 0.0354 in experiment [16]; 0.108 in experiment [17]; 0.0326 in experiment [18]; 0.811 in [19]; 0.543 in experiment [20]. Moreover, the z-score in experiment [4] is -1.88 (inactive); in [12] it was -3.71.

For the molecule `COc1cc2c(cc1OC)CN(C(=O)[C@@H]1[C@H]3C(=O)O[C@H](c4ccccc4)[C@H](c4ccccc4)N3[C@H](c3ccc(O)cc3)[C@@]13C(=O)Nc1ccc(C#CC4=CCCCC4)cc13)CC2`, the composite z-score stood at 1.39 in experiment [1]; 0.716 in [2]; 0.586 in experiment [3]; 0.975 in [5]; 1.28 in experiment [6]; 0.452 in experiment [7]. The composite z-score was 1.03 in experiment [8]; 0.453 in [9]; 0.475 in experiment [10]; 0.244 in experiment [11]; 0.512 in experiment [13]; 1.07 in experiment [14]. Further, the composite z-score in experiment [15] is 0.319; in experiment [16], 0.0044; in experiment [17], -0.011; in [18], 0.14; in experiment [19], 0.635; in experiment [20], 0.891. Besides, the z-score was -0.101 (inactive) in experiment [4] and -1.49 in [12].
